This is an account of results in PubChem BioAssay AID485358 (National Center for Advancing Translational Sciences (NCATS), 2010).

In all, about 340,000 compounds went through this assay and about 1,800 (0.53%) were called active. What follows is part of a selection rich in actives, with near analogues and random picks from the rest. Values without a mark were called inactive.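 How the source made its calls: active means activation over 3 SD above normal in the single-dose calcium agonist read (cut at about 30% in these data); inactive means the rest.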

Sequence of D(2) dopamine receptor (Homo sapiens) (P14416 whole entry, looked up): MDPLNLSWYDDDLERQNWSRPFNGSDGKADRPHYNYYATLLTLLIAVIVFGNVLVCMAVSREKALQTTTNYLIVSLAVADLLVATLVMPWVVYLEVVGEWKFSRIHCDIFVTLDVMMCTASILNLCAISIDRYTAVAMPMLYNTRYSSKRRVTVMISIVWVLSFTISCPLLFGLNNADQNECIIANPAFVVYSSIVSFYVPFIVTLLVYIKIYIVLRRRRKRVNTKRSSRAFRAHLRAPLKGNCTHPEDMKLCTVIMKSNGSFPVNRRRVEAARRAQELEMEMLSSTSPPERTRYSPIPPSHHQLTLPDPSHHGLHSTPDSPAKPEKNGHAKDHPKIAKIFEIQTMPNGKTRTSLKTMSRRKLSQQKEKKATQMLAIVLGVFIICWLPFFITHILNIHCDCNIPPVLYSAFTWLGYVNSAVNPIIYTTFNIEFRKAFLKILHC

The target of the test is D(2) dopamine receptor (Homo sapiens) (UniProt P14416). The test can be described thus: HTS Assay for Allosteric Agonists of the Human D2 Dopamine Receptor: Primary Screen for Agonists. Further: 0% is about no effect. Particulars: HEK293 T-REx D2 cells, calcium flux agonist mode; at 2 µM; hits give high values. In a few lines:
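Agonism is scored from calcium flux in a force-coupled, inducible HEK293 cell line expressing D2, read kinetically for 180 s after compound addition against dopamine controls.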
On the technique in general: A change in cytosolic calcium serves as a functional read-out for many receptors and channels.
As to `Cc1cc(C)n2nc(C(=O)N3CCN(Cc4ccc5c(c4)OCO5)CC3)nc2n1`, the activation is 40.9% (active). For `CC(Sc1oc(-c2ccco2)nc1S(=O)(=O)c1ccc(Br)cc1)c1ccccc1` (stereo unspecified) the value was 0.011%. Take `Cc1ccc(-n2c(=O)c3cccnc3n2CC(=O)NCc2ccc(F)cc2)cc1C`: the activation was 0.0353%. With `Nc1c(C(=O)c2cccs2)sc2nsc(SCCN3CCCCC3)c12`, the activation was 52.2% (active). Take `COc1cc(C(CC(=O)NCCC(C)C)N2Cc3ccccc3C2=O)cc(OC)c1OC` (stereo unspecified): the activation was 2.01%. For `CC(C)S(=O)(=O)c1oc(-c2ccc(F)cc2)nc1S(=O)(=O)c1ccc(F)cc1`, the activation was 6.9%.

Regarding `c1ccc2cc3[nH]c(CN4CCCCC4)nc3cc2c1`, the activation was 39.6% (active). `O=C(COC(=O)CCc1ccc(S(=O)(=O)N2CCOCC2)cc1)Nc1cccc(Cl)c1`: the activation is 1.09%.

Regarding `Cc1ccc(NC(=O)O/N=C/c2cccc([N+](=O)[O-])c2)cc1`, the activation is 1.09%. Take `Cc1ccccc1CNC(=O)C1CCCN(S(=O)(=O)N(C)c2ccc(F)cc2)C1` (stereo unspecified): the activation is -0.556%. Turning to `CCn1cc(C(=O)N2CCN(Cc3ccc4c(c3)OCO4)CC2)c2cc(OC)c(OC)cc2c1=O`, the activation is 51.1% (active). The value for `Cc1ccc(NC(=O)C2CCCN(S(=O)(=O)c3c(C)noc3C)C2)c(C)c1` (stereo unspecified) was -0.264%; that for `CCOc1ccc(CNC(=O)c2cccc(Nc3nc4ccccc4n4nnnc34)c2)cc1OC` was 0.495%. As to `CCN(CCCNC(=O)c1ccc(Sc2ccc(C)cc2)c(NC(C)=O)c1)c1cccc(C)c1`, the activation was 0.373%. Consider `CCCCNC(=O)CSc1nc2cc3c(cc2c(=O)n1CCCCCC(=O)NCc1ccc2c(c1)OCO2)OCO3`, for which the activation is 0.322%. With `Cc1nc(N2CCN(c3ccccn3)CC2)c2c(C)c(C(=O)Nc3ccc(F)cc3)sc2n1`, the activation was -0.199%. Consider `Cn1c(CCN2CCCCCC2)nc2cc(NC(=O)Nc3ccccc3)ccc21`, for which the activation was 1.58%.

As for `Cn1c(=O)cc(OCC(=O)N2CCN(c3ccccc3)CC2)c2ccccc21`, the activation is 0.681%. In the case of `CCOc1cccc(CC(=O)N2CCc3c([nH]c4ccccc34)C2c2ccc(F)cc2)c1OCC` (stereo unspecified), the activation is -0.484%. The value for `c1ccc(-c2cnc(CN3CCN(c4ccccc4)CC3)o2)cc1` was 40% (active); that for `COc1ccc(OC)c2sc(N3CCN(C(=O)C4COc5ccccc5O4)CC3)nc12` (stereo unspecified) was -0.0345%; that for `Cc1ccc2ncc(C(=O)Nc3ccc(OC(F)(F)F)cc3)c(=O)n2c1` was -0.574%. In the case of `CN(C)c1ccc(C=C2C(=O)OC3(CCCC3)OC2=O)cc1`, the activation was -0.32%. Consider `CCOC(=O)N1CCN(CCC(=O)Nc2ccccc2)CC1`, for which the activation was 0.607%. For `O=C(C1CCN(Cc2ccc(Cl)cc2)CC1)N1CCN(Cc2ccc3c(c2)OCO3)CC1` the value was 0.973%.

With `COc1cccc(-c2ccc3c(c2)S(=O)(=O)c2cccc(C(=O)O)c2C3=O)c1OC`, the activation is 1.73%. Consider `N#Cc1ccsc1NC(=O)CN1CCN(S(=O)(=O)c2cc(Cl)ccc2Cl)CC1`, for which the activation was 3.35%. As to `COc1ccc(S(=O)(=O)NCC(c2ccc(N(C)C)cc2)N2CCCC2)cc1` (stereo unspecified), the activation was -2.12%.

Regarding `Cc1c(CN2CC[C@@H](N3CCN(c4ccccn4)CC3)[C@H](O)C2)[nH]c2ccc(F)cc12`, the activation is 76.9% (active). Turning to `COC(c1ccccc1)c1nnc(CCC(=O)N2CCN(CCOc3ccccc3)CC2)o1` (stereo unspecified), the activation is 47% (active). As to `CC1=CC2=NC(=O)/C(=C/c3coc4ccccc4c3=O)C(=N)N2O1`, the activation was 49.9% (active).

Regarding `Cc1cc(F)ccc1NC1(c2ccccc2)C(=O)c2ccccc2C1=O`, the activation is -1.91%. Turning to `CCc1ccc2oc(-c3ccc(NC(=O)c4cc5ccccc5o4)cc3)nc2c1`, the activation is 0.271%. As for `COc1ccc(OCCCn2cccc2/C=C2/C(=N)N3OC(C)=CC3=NC2=O)cc1`, the activation is -1.02%.

`Cc1cc(OC(C)C(=O)Nc2sc3c(c2C(N)=O)CCCC3)ccc1Cl` (stereo unspecified): the activation is -0.192%. In the case of `O=C1N(Cc2ccccc2)c2ccc(Cl)cc2C1(O)c1c[nH]c2ccccc12` (stereo unspecified), the activation was 0.529%. For `COc1cc(NS(=O)(=O)c2ccc3c(c2)OCC(C(=O)N2CCCC2)O3)cc(OC)c1` (stereo unspecified) the value was 0.531%.

On to `CCCCc1nn2c(=O)cc(COC(=O)c3ccc(NC(=O)c4ccccc4C)cc3)nc2s1`, for which the activation was 8.52%.

Regarding `Cc1ccc(Cl)cc1NC(=O)/C(C#N)=C\c1cn(Cc2ccc(F)cc2)c2ccccc12`, the activation was 0.348%. `CCOC(=O)C1CCCN(C(=O)c2ccc3c(c2)sc2nc(-c4ccc(CC)cc4)cn23)C1` (stereo unspecified): the activation is 4.91%. As to `COc1ccc(CCNC(=O)c2cc(=O)c3c(C)cc(C)cc3o2)cc1OC`, the activation is -0.676%. As to `Cc1ccc(OCCn2c(CNc3ccccc3C)nc3ccccc32)cc1`, the activation is 0.246%.

For the compound `O=C(/C=C(O)/C=C/c1ccc(O)cc1)/C=C/c1ccc(O)cc1`, the activation was 57.4% (active). Turning to `CCN(CC)c1ccc(NC(=O)Cn2nc3c(cc2=O)CCCC3)c(C)c1`, the activation is -1.68%. The value for `COc1ccc(-c2cn3nc(N4CCC(C(=O)Nc5cccc(C)c5C)CC4)sc3n2)cc1` was 1.52%; that for `CC(=O)NCC(O)c1ccc([N+](=O)[O-])cc1` (stereo unspecified) was -2.19%; that for `c1ccc(-c2ccc(OCCN3CCOCC3)cc2)cc1` was 0.22%. As to `Cc1ccc(N2CCN(C(=O)CCc3c(C)nc4c(c3C)c(=O)n(C)c(=O)n4C)CC2)c(C)c1`, the activation was -0.245%. For `CCN(CC)S(=O)(=O)c1ccc2c(c1)N(CC(=O)NCc1ccccc1)C(=O)CS2`, the activation is -0.489%. Turning to `CN1C(=O)c2cccc3c(N)ccc(c23)C1=O`, the activation is 109% (active).

Take `COc1ccc(C2=NC3(CCCCC3)N(CC(=O)Nc3ccc(C(C)C)cc3)C2=O)cc1`: the activation is -0.0796%. On to `COc1ccc(OC)c(-c2noc(N3CCN(c4cc(Cl)ccc4C)CC3)n2)c1`, for which the activation is 0.838%. On to `CC(C)c1ccc(C2CC(=O)N3CN(C4CCCCC4)CSC3=C2C#N)cc1` (stereo unspecified), for which the activation was 0.111%.

With `O=C(NCCCN1CCN(c2ccccc2F)CC1)C1CCC(=O)N1C1CCCCC1` (stereo unspecified), the activation was 68.8% (active). Take `Cc1ccc(C)c(N2CCN(c3ccc4cc(S(=O)(=O)N5CCC(C)CC5)ccc4n3)CC2)c1`: the activation was 0.192%. For `CCCN(CCC)CCNC(=O)Cn1cnc2sc(C)c(S(=O)(=O)N3CCC(C)CC3)c2c1=O` the value was 0.0784%.
